Read-out in test [1]: Transforming growth factor beta 1 (TGFb1), TGFB1 (gene 7040)
The test can be described thus: BSK_KF3CT_TGFb1: BioMAP Diversity Plus: KF3CT Assay for Transforming growth factor beta 1 (TGFb1) Biomarker Activity (AID 2283072). The settings on record: primary human keratinocytes with fibroblasts; actives raise or lower the signal. The method, boiled down: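 ELISA quantifies TGF-b1 at 24 h post-dose in a primary human skin co-culture of keratinocytes and fibroblasts, with gain or loss judged against DMSO. Parallel SRB total-protein staining flags overt cytotoxicity.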

Read-out in test [2]: C-C motif chemokine 2 (Homo sapiens) (UniProt P13500)
The test can be described thus: BSK_KF3CT_MCP1: BioMAP Diversity Plus: KF3CT Assay for Monocyte Chemoattractant Protein 1 (MCP1/CCL2) Biomarker Activity (AID 2283073). The settings on record: primary human keratinocytes with fibroblasts; actives raise or lower the signal. The method, boiled down: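 Human keratinocyte–foreskin fibroblast co-culture; MCP-1 measured by ELISA 24 h after dosing. Bidirectional fit vs DMSO; cytotoxicity tracked by SRB total protein in parallel cultures.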

Read-out in test [3]: Matrix Metallopeptidase 9 (MMP9), MMP9 (gene 4318)
The test can be described thus: BSK_KF3CT_MMP9: BioMAP Diversity Plus: KF3CT Assay for Matrix Metallopeptidase 9 (MMP9) Biomarker Activity (AID 2283074).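 For AC50: MMP9 protein level quantified by ELISA in the co-culture.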 The conditions noted are these: primary human keratinocytes with fibroblasts; actives raise or lower the signal. An outline of the steps: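 ELISA read-out of MMP-9 at 24 h post-dosing in a co-culture of human skin keratinocytes and foreskin fibroblasts. Gain or loss of signal was fitted in both directions against DMSO.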

Read-out in test [4]: urokinase plasminogen activator (uPA), PLAU (gene 5328)
The test can be described thus: BSK_KF3CT_uPA: BioMAP Diversity Plus: KF3CT Assay for urokinase plasminogen activator (uPA) Biomarker Activity (AID 2283075). The settings on record: primary human keratinocytes with fibroblasts; actives raise or lower the signal. An outline of the steps:
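Skin co-culture (keratinocytes + foreskin fibroblasts), human primary; 24 h post-dose; uPA by ELISA; gain/loss fit vs DMSO baseline.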

Read-out in a further test: CD40, CD40 (gene 958)
The test can be described thus: BSK_LPS_CD40: BioMAP Diversity Plus: LPS Assay for CD40 Biomarker Activity (AID 2283076). The settings on record: primary human HUVEC with PBMC; actives raise or lower the signal. An outline of the steps:
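HUVEC plus PBMC co-culture stimulated with LPS; CD40 quantified by ELISA 24 h after compound dosing. Fitting was bidirectional relative to DMSO. SRB staining of parallel cultures flagged overt cytotoxicity.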

Read-out in test [5]: E-selectin (Homo sapiens) (UniProt P16581)
The test can be described thus: BSK_LPS_Eselectin: BioMAP Diversity Plus: LPS Assay for Eselectin Biomarker Activity (AID 2283077). The settings on record: primary human HUVEC with PBMC; actives raise or lower the signal. An outline of the steps:
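Human umbilical vein endothelial cells co-cultured with PBMC under LPS stimulation; cell-surface E-selectin measured by ELISA 24 h after dosing. Change in either direction versus DMSO, with SRB total-protein staining in parallel cultures for cytotoxicity.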

Read-out in test [6]: Interleukin-8 (IL8), CXCL8 (gene 3576)
The test can be described thus: BSK_LPS_IL8: BioMAP Diversity Plus: LPS Assay for Interleukin-8 (IL8) Biomarker Activity (AID 2283078). The settings on record: primary human HUVEC with PBMC; actives raise or lower the signal. The method, boiled down: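 Human umbilical vein endothelial cells co-cultured with PBMC, LPS-stimulated, exposed to compound for 24 h. IL-8 quantified by ELISA; fitted in both directions against DMSO, with SRB total-protein staining of parallel cultures for cytotoxicity.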

The nature of test [7]: BSK_LPS_SRB: Viability Assessment in the BioMAP Diversity Plus: LPS Assay (AID 2283079).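 Note: total protein by sulforhodamine B absorbance as a cytotoxicity measure; measured one day after compound addition.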 The conditions noted are these: primary human HUVEC with PBMC. An outline of the steps: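 Co-culture of human umbilical vein endothelial cells and PBMC, read 24 h after dosing. Total protein by 0.1% SRB staining after 10% TCA fixation, absorbance at 560 nm; bidirectional fit against DMSO.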

Read-out in test [8]: Interleukin-1 alpha (IL1a), IL1A (gene 3552)
The test can be described thus: BSK_LPS_IL1a: BioMAP Diversity Plus: LPS Assay for Interleukin-1 alpha (IL1a) Biomarker Activity (AID 2283080). The settings on record: primary human HUVEC with PBMC; actives raise or lower the signal. The method, boiled down: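 Human umbilical vein endothelial cells co-cultured with PBMC and stimulated with LPS; IL-1a measured by ELISA 24 h after dosing. Bidirectional fitting against DMSO; cytotoxicity checked by SRB staining in parallel cultures.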

Read-out in test [9]: Monocyte Chemoattractant Protein-1 (MCP1), CCL2 (gene 6347)
The test can be described thus: BSK_LPS_MCP1: BioMAP Diversity Plus: LPS Assay for Monocyte Chemoattractant Protein-1 (MCP1) Biomarker Activity (AID 2283081). The conditions noted are these: primary human HUVEC with PBMC; actives raise or lower the signal. An outline of the steps:
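Human umbilical vein endothelial cells co-cultured with PBMC, LPS-stimulated; secreted MCP-1 measured by ELISA 24 h after compound addition. Bidirectional curve fitting against DMSO baseline; SRB total-protein staining in parallel cultures for cytotoxicity.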

Active and inactive are the calls of the source. Rule for the calls: active = hit-call score of the fitted dose curve at least 0.9, where 1 is the maximum; inactive = score below 0.9.

Chain of E-selectin (Homo sapiens) (P16581 whole entry, looked up): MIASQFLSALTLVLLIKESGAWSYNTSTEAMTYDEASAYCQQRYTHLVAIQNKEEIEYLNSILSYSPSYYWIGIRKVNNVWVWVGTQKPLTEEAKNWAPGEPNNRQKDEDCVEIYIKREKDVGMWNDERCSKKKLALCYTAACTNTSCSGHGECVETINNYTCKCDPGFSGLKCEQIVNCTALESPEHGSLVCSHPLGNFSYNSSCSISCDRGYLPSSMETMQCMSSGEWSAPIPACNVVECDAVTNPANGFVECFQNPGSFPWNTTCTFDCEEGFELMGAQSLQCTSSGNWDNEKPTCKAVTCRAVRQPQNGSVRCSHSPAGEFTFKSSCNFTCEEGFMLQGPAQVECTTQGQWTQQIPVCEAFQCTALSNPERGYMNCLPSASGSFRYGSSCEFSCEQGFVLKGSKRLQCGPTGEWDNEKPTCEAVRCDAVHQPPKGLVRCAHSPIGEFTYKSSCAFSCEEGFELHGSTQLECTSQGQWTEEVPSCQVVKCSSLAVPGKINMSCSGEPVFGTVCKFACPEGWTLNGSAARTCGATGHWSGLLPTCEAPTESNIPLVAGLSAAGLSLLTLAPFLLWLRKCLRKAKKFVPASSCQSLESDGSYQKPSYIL

For the molecule `NNC(=O)c1ccncc1`, the outcome in [1] is “inactive”; in test [2], “inactive”; in test [3], “inactive”; in test [4], “inactive”; with CD40, CD40 (gene 958) it was “inactive”; in test [5], “inactive”. The outcome in test [6], in test [7] and in [8] was inactive.
`c1ccc2ncccc2c1`: the outcome in test [1], in [2], in test [3], in test [4], in test [5] and in test [7] was inactive. The outcome in test [8] and in test [9] was inactive.
Consider `OCC(CO)(CO)CO`, for which the outcome in [1], in test [2], in test [3], in test [4], in test [5] and in [6] was inactive. Further, the outcome in [7], in test [8] and in [9] was inactive.
Turning to `Cc1ccc(S(=O)(=O)NC(=O)NN2CCCCCC2)cc1`, the result in [1], in test [2], in test [3], in [4], in test [5] and in test [6] was inactive. Besides, the result in test [7] and in [8] was inactive.
On to `CCCc1ccccc1`, for which the result in test [1], in [2], in [3], in test [4], in test [5] and in test [6] was inactive. Further, the outcome in [7] and in test [8] was inactive.
As to `OCCNCCO`, the outcome was “inactive” in test [1]; “inactive” in [2]; “inactive” in [3]; “inactive” with CD40, CD40 (gene 958); “inactive” in [5]; “inactive” in test [6]. For the same molecule, the result in test [7] and in test [8] was inactive.
In the case of `c1ccc2cc3ccccc3cc2c1`, the outcome in test [1] is “inactive”; in test [2] it was “inactive”; in test [3] it was “inactive”; in test [4], “inactive”; with CD40, CD40 (gene 958) it was “inactive”; in test [5], “inactive”. For the same molecule, the result in test [6], in [7] and in [8] was inactive.
As for `OC(Cn1cncn1)(Cn1cncn1)c1ccc(F)cc1F`, the outcome is “inactive” in [1]; “inactive” in [2]; “inactive” in [3]; “inactive” with CD40, CD40 (gene 958); “inactive” in test [5]; “inactive” in test [7]. Besides, the result in [8] and in [9] was inactive.
The AC50 is the concentration giving half of the maximal activity seen. As for `CCCCC(CC)C(=O)OCCOCCOCCOC(=O)C(CC)CCCC` (stereo not given), the outcome in [1], in test [2], in test [3], in test [4], in [5] and in [7] was inactive. The outcome in test [8] and in test [9] was inactive. The AC50 in test [6] was 15700 nM (active).
With `Cc1nc(-c2ccccn2)ncc1C(=O)Nn1cc(C)c2cc(F)ccc21`, the outcome in test [1], in test [2], in [3], in test [4], in test [5] and in [6] was inactive. In addition, the outcome in test [7], in test [8] and in test [9] was inactive.
As for `O=C1CN(N=Cc2ccc([N+](=O)[O-])o2)C(=O)N1`, the outcome in test [1] was “inactive”; in [2] it was “inactive”; in [3] it was “inactive”; in the test with CD40, CD40 (gene 958), “inactive”; in [5], “inactive”; in test [7], “inactive”. The result in [8] was inactive.
Turning to `CCn1nc(C)c2c1C(=O)NCC(c1ccc(O)cc1)=N2`, the result in test [1], in test [2], in test [3], in test [4], in test [5] and in [6] was inactive. Moreover, the result in test [7], in test [8] and in test [9] was inactive.
Take `OC(CCl)CCl`: the result in test [1], in test [2], in test [3], in [4], in test [5] and in test [7] was inactive. The result in test [8] was inactive.
As to `CC(C)CCCCCCOC(=O)C1CCCCC1C(=O)OCCCCCCC(C)C` (stereo not given), the outcome in test [1] is “inactive”; in test [2], “inactive”; in test [3] it was “inactive”; with CD40, CD40 (gene 958), “inactive”; in test [5], “inactive”; in [6] it was “inactive”. The result in test [7] and in [8] was inactive.
On to `Cn1c(=O)c2[nH]cnc2n(C)c1=O`, for which the outcome in test [1] is “inactive”; in test [2], “inactive”; in test [3], “inactive”; with CD40, CD40 (gene 958), “inactive”; in test [5] it was “inactive”; in [7], “inactive”. Also, the result in test [8] and in test [9] was inactive.
Turning to `COc1cc2c(c(OC)c1OC)-c1ccc(OC)c(=O)cc1[C@@H](NC(C)=O)CC2`, the result in test [1], in test [2] and in test [5] was inactive. For the same molecule, the half-maximal activity concentration (AC50) is 548 nM (active) in [3]; 148 nM (active) with CD40, CD40 (gene 958); 245 nM (active) in test [7]; 827 nM (active) in test [8].
Consider `NC(=O)N1c2ccccc2C=Cc2ccccc21`, for which the outcome is “inactive” in test [1]; “inactive” in test [2]; “inactive” in test [3]; “inactive” with CD40, CD40 (gene 958); “inactive” in test [5]; “inactive” in [6]. For the same molecule, the result in test [7], in test [8] and in test [9] was inactive.
On to `COc1cc(C(C)C)c2c(c1)S(=O)(=O)N(COc1cc(=O)n3cccc(OCCN4CCCCC4)c3n1)C2=O`, for which the result in [1], in test [4], in [6], in [7], in [8] and in test [9] was inactive. In addition, the AC50 in [2] was 2780 nM (active); in test [3] it was 7750 nM (active); in the test with CD40, CD40 (gene 958), 6390 nM (active); in test [5] it was 8030 nM (active).

Source of the values: PubChem BioAssay (EPA / NIEHS).
